Reference: PubChem BioAssay
Where “and” joins values, the source holds several entries; their conditions need not be identical. Identical values can stand only once. Calls of active or inactive are those of the source. Rule as the data show it, unless noted: active = inhibition above about 80%; inactive = the rest.

Key:
[1] = target: NAD(+) hydrolase SARM1 (Homo sapiens) (UniProt Q6SZW1); test: blocking NAD cleavage by SARM1 SAM-TIR – cell lysate, NAD-Glo luminescence (AID 1508614;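 active = compound whose remaining NAD level is above about 45 nM, limit read from the data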;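 also: higher remaining NAD means stronger inhibition of SARM1 NADase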); conditions: SAM-TIR HEK293T lysate NADase, at 1 µM, stronger effect = higher value
[2] = galactose survival enhancers in mitochondrial complex I cybrids – cell-based, galactose medium, ATP luminescence, primary screen (AID 1645843;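 active = z-score of at least 1.8 in each of two replicates, scored against plate mean and spread of sample wells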;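 also: positive z means more ATP and so rescue of galactose-driven cybrid death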); conditions: complex I mutant cybrid cells, 72 h, stronger effect = higher value
[3] = growth inhibition, single agent or in combination, cell-based, chromothripsis tumors, cisplatin or BGB combos (AID 1671449); conditions: LFS_MB_P medulloblastoma cells;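 also: cells exposed for 96 hours; 0% = vehicle DMSO and 100% = killing by high DMSO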
[4] = growth inhibition, single agent and combos, cell-based, chromothripsis tumors, cisplatin or BGB combos (AID 1671450); conditions: HDN33 neuroblastoma cells, stronger effect = higher value;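 also: cells exposed to compound for four days; 0% = vehicle DMSO and 100% = cell killing by high DMSO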
[5] = growth inhibition, single agents and combos, ICB984, cell-based, cisplatin or BGB combos, synergistic combos for chromothripsis tumors (AID 1671451; call rule not given here;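 also: cells exposed for 96 hours before readout; 0% = vehicle DMSO and 100% = killing by high DMSO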); conditions: ICB984 medulloblastoma cells, drug combinations, stronger effect = higher value
[6] = growth inhibition, single agents and combos, LFS_MB_1R, cell-based, cisplatin or BGB combos, synergistic combos for chromothripsis tumors (AID 1671452); conditions: LFS_MB_1R medulloblastoma cells, stronger effect = higher value;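 also: cells exposed for 96 hours before readout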
[7] = growth inhibition, single agents and combos, HTB85, cell-based, BGB or cisplatin IC20 combos, synergistic combos for chromothripsis tumors (AID 1671453); conditions: HTB85 osteosarcoma cells, drug combinations, stronger effect = higher value;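 also: cells exposed for 96 hours before readout; 0% = vehicle DMSO and 100% = high DMSO killing control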
[8] = growth inhibition, single agents and combos, CRL2098, cell-based, BGB or cisplatin IC20 combos, synergistic combos for chromothripsis tumors (AID 1671454); conditions: CRL2098 osteosarcoma cells, drug combinations, stronger effect = higher value;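 also: cells exposed for 96 h before readout; 0% = vehicle DMSO and 100% = killing by high DMSO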
[9] = growth inhibition, single agents and combos, HD-MB03, cell-based, BGB or cisplatin IC20 combos, synergistic combos for chromothripsis tumors (AID 1671455; in the data active = inhibition above about 83%;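 also: 0% = vehicle DMSO and 100% = high DMSO as cytotoxic control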); conditions: HD-MB03 medulloblastoma cells, stronger effect = higher value
[10] = growth inhibition, single agents and combos, UWB1.289, cell-based, BGB or cisplatin combos, synergistic combos for chromothripsis tumors (AID 1671456); conditions: UWB1.289 ovarian carcinoma cells, stronger effect = higher value;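 also: cells exposed to compound for four days; 0% = vehicle DMSO and 100% = killing by high DMSO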
[11] = growth inhibition, single agents and combos, LFS_MB_2R, cell-based, cisplatin combos, synergistic combos for chromothripsis tumors (AID 1671457); conditions: LFS_MB_2R medulloblastoma cells, stronger effect = higher value;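 also: cells exposed to compound for four days before readout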
[12] = growth inhibition, MDA-MB-436, cell-based, BGB or cisplatin combos, synergistic combos for chromothripsis tumors (AID 1671458; call rule not given here;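 also: cells exposed for 96 hours; 0% = vehicle DMSO and 100% = killing by high DMSO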); conditions: MDA-MB-436 breast carcinoma growth inhibition, drug combinations, stronger effect = higher value
[13] = UWB1.289_BRCA1 ovarian cancer growth, cell-based, BGB or cisplatin combinations (AID 1671459); conditions: UWB1.289 BRCA1 ovarian carcinoma, drug combinations, stronger effect = higher value
[14] = drug combination toxicity in non-malignant astrocytes – cell-based, BGB or cisplatin IC20 combos, cytotoxicity control for chromothriptic childhood tumor combination screen (AID 1671460); conditions: Human astrocytes, viability inhibition, drug combinations, at 0.5 µM, stronger effect = higher value;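 also: cells exposed to compounds for 96 hours before viability readout; 0% = vehicle and 100% = killing control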
[15] = BT084 cell growth, single and combined drugs, ICGC_MB145, cisplatin and BGB IC40 combos (AID 1671461); conditions: BT084 medulloblastoma cells, drug combinations, stronger effect = higher value;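 also: cells exposed to drugs for 96 hours; 0% = vehicle DMSO and 100% = high DMSO full killing control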
[16] = RCMB18 cell growth, single agent and combined, cisplatin and BGB IC40 combos (AID 1671462); conditions: RCMB18 medulloblastoma cells, stronger effect = higher value;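 also: cells exposed to compound for four days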
[17] = CRL1545 cell growth, single agent and combined, cisplatin and BGB IC20 combos (AID 1671464); conditions: CRL1545 osteosarcoma cells, stronger effect = higher value;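 also: cells exposed to compound for 96 hours before readout; 0% = vehicle DMSO and 100% = high DMSO killing control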
F380Y = test: BK channel mutant inhibitors and activators – cell-based, U2OS BacMam, thallium flux, beta subunits, selectivity assay, profiling panel (AID 1259406;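 active = thallium flux through the channel raised or lowered by more than 3 SD from vehicle-only wells, actives on both sides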;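 also: initial slope of Thallos dye fluorescence rise after thallium is added; log ratio against the mean of 0.3% DMSO vehicle wells on the same plate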); conditions: U2OS BacMam BK variants, at 30 µM
F380Y/beta1 = test: as above; conditions: U2OS BacMam BK variants, at 30 µM
[18] = measured here: combination with BGB IC40, at 0.05 µM
[19] = measured here: with BGB IC20 combination, at 0.5 µM
[20] = measured here: with cisplatin IC20 combination, at 0.5 µM
[21] = measured here: combination with cisplatin, at 0.5 µM
[22] = measured here: combination with cisplatin, at 5 µM

Sequence of NAD(+) hydrolase SARM1 (Homo sapiens) (Q6SZW1 whole entry, looked up): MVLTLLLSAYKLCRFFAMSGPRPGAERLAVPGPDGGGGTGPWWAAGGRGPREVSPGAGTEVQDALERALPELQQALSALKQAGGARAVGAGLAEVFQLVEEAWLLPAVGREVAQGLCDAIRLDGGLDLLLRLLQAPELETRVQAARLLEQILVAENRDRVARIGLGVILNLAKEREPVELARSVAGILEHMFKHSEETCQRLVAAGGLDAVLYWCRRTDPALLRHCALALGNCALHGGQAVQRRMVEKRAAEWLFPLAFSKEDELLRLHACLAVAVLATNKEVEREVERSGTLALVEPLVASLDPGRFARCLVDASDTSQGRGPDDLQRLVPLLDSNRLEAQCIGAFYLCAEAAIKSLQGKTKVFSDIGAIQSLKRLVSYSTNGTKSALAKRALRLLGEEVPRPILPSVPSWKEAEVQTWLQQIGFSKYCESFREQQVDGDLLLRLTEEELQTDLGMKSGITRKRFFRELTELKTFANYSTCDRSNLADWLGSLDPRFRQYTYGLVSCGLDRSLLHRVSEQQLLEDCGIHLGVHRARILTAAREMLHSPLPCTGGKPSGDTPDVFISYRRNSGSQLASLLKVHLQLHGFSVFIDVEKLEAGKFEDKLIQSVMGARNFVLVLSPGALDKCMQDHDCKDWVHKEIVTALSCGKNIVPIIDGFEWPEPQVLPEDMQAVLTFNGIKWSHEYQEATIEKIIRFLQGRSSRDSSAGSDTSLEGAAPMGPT

## Nc1nc2c(ncn2CCC(CO)CO)c(=O)[nH]1
[1]
  remaining NAD: 10 nM (inactive)
[2]
  z-score: 0.83 (inactive) and 0.595 (inactive)
[3]; at 0.5 µM, stronger effect = higher value
  inhibition: -31.4% (inactive) and 10.2% (inactive)
[3]; measured here: combination with BGB IC20, at 0.005 µM
  inhibition: 18% and -5.86%
[3]; measured here: combination with BGB IC40, at 0.005 µM
  inhibition: -15.5% and -23.1%
[3]; [18]
  inhibition: -8% and -22.9%
[3]; measured here: combination with cisplatin, at 0.5 µM, stronger effect = higher value
  inhibition: -43% and 6.39%
[3]; measured here: combination with cisplatin, at 5 µM, stronger effect = higher value
  inhibition: -0.859% and -46.3%
[4]; BGB combo, at 5 µM
  inhibition: -37% and 3.74%
[4]; at 0.5 µM
  inhibition: -21.5% (inactive) and -13.7% (inactive)
[4]; cisplatin combo, at 5 µM
  inhibition: -35.4% and 5.76%
[4]; [19]
  inhibition: -20.3% and -5.75%
[4]; [20]
  inhibition: -28.1% and -7.91%
[4]; single agent, at 5 µM
  inhibition: -23.7% and -10.4%
[5]; BGB IC20 combo, at 0.005 µM
  inhibition: 6.03% and -7.22%
[5]; BGB IC40 combo, at 0.005 µM
  inhibition: -30.8% and -8.59%
[5]; BGB IC40 combo, at 0.05 µM
  inhibition: -28.9% and 4.12%
[5]; at 0.5 µM
  inhibition: -31.2% (inactive) and -13.2% (inactive)
[5]; cisplatin combo, at 0.05 µM
  inhibition: -34.1% and 1.44%
[5]; cisplatin combo, at 0.5 µM
  inhibition: -50.7% and 4.42%
[5]; cisplatin combo, at 5 µM
  inhibition: -20.3% and -61.9%
[5]; measured here: 5 uM single agent, at 5 µM
  inhibition: 6.97% and -17.4%
[6]; at 0.5 µM
  inhibition: -19.7% (inactive) and -18.4% (inactive)
[6]; [18]
  inhibition: -23.5% and -18.9%
[6]; [21]
  inhibition: -56.8% and -22.6%
[6]; [22]
  inhibition: -7.78% and -27.3%
[7]; at 0.5 µM
  inhibition: -21.5% (inactive) and -5.99% (inactive)
[7]; measured here: with BGB IC20, at 0.5 µM
  inhibition: -16.4% and -34.5%
[7]; measured here: with BGB IC20, at 5 µM
  inhibition: -7.68% and -31%
[7]; measured here: with cisplatin IC20, at 0.5 µM
  inhibition: -24.9% and -1.09%
[7]; measured here: with cisplatin IC20, at 5 µM
  inhibition: -9.05% and -28%
[7]; single agent, at 5 µM
  inhibition: -16.3% and 0.079%
[8]; at 0.5 µM
  inhibition: -37% (inactive) and -44.9% (inactive)
[8]; measured here: combination with BGB at IC20, at 0.5 µM
  inhibition: -37.8% and -1.8%
[8]; measured here: combination with cisplatin at IC20, at 0.5 µM
  inhibition: -13.5% and -79.6%
[9]; at 0.5 µM
  inhibition: -6.81% (inactive) and 1.52% (inactive)
[9]; measured here: combo with BGB at IC20, at 0.5 µM
  inhibition: -13.9% and 7.53%
[9]; measured here: combo with cisplatin at IC20, at 0.5 µM
  inhibition: -2.89% and -3%
[10]; at 0.5 µM
  inhibition: -12.6% (inactive) and 3.48% (inactive)
[10]; measured here: inhibition with BGB combination, at 0.05 µM
  inhibition: -7.99% and -7.52%
[10]; measured here: inhibition with cisplatin combination, at 0.05 µM
  inhibition: -19.6% and -12.5%
[11]; at 0.5 µM
  inhibition: -3.59% (inactive) and -17% (inactive)
[11]; [21]
  inhibition: -6.24% and -17.7%
[11]; [22]
  inhibition: 9.1% and -63%
[12]; at 0.5 µM
  inhibition: -1.2% (inactive) and -23.3% (inactive)
[12]; measured here: BGB combination, at 0.5 µM
  inhibition: 8.81% and -18.4%
[12]; measured here: BGB combination, at 5 µM
  inhibition: 4.8% and -29%
[12]; measured here: cisplatin combination, at 0.5 µM
  inhibition: -6.71% and -45.8%
[12]; measured here: cisplatin combination, at 5 µM
  inhibition: 5.49% and -36%
[13]; BGB combination, concentration series, at 5 µM
  inhibition: -16.8% and -15.8%
[13]; at 0.5 µM
  inhibition: -10.2% (inactive) and 1.59% (inactive)
[13]; cisplatin combination, concentration series, at 5 µM
  inhibition: 4.16% and 10.4%
[14]
  inhibition: 6.25% (inactive) and 7.18% (inactive)
[14]; measured here: combo with BGB IC20
  inhibition: 34.9% and 5.65%
[14]; measured here: combo with cisplatin IC20
  inhibition: -9.35% and -4.75%
[15]; at 0.5 µM
  inhibition: 8.52% (inactive) and -29.3% (inactive)
[15]; cisplatin combination, at 0.5 µM
  inhibition: -11.9% and -14.8%
[15]; cisplatin combination, at 5 µM
  inhibition: -3.68% and -10.8%
[15]; measured here: BGB IC40 combination 0.05 uM, at 0.05 µM
  inhibition: 45.4% and 1.15%
[15]; single agent, at 5 µM
  inhibition: -12.8% and -18.7%
[16]; at 0.5 µM
  inhibition: 0.33% (inactive) and -16.2% (inactive)
[16]; cisplatin combo, at 5 µM
  inhibition: 3.43% and -89.1%
[16]; measured here: BGB IC40 combination, at 0.05 µM
  inhibition: 3.48% and 8.53%
[16]; [21]
  inhibition: -3.27% and -9.97%
[16]; single agent, at 5 µM
  inhibition: -16.9% and 37.5%
[17]; at 0.5 µM
  inhibition: -5.94% (inactive) and 9.73% (inactive)
[17]; [19]
  inhibition: -31% and 11.5%
[17]; [20]
  inhibition: 6.57% and 6.77%
[17]; single agent, at 0.05 µM
  inhibition: -14.4% and -21.2%
[17]; single agent, at 5 µM
  inhibition: -30.6% and 1.59%
F380Y
  log fold change Tl+ flux: 0.0173 (inactive)
F380Y/beta1
  log fold change Tl+ flux: -0.0111 (inactive)
